Calls of active or inactive are those of the source.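 How the source made its calls: active means any inhibition of parasite growth seen in the dose series, which yields a fitted potency; inactive means compounds showing no inhibition.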

A short description of the experiment: Inhibitors of Cruzain: Trypanosoma Cruzi Growth Inhibition Assay. The note with it: T. cruzi in NIH/3T3, beta-gal CPRG absorbance, 4 d. An excerpt:
Cruzain is a cysteine protease from the tropical parasite Trypanosoma cruzi. This assay protocol is for testing followup compounds for T. Cruzi growth inhibition. See following references for additional details: Jadhav A, et al. J Med Chem. 2010 Jan 14;53(1):37-51. Mott BT, et al. J Med Chem. 2010 Jan 14;53(1):52-60. Ferreira, et al. J Med Chem. 2010 Jul 8;53(13):4891-905. Bettiol E, et al. PLoS Negl Trop Dis. 2009;3(2):e384. Assay Provider: Shoichet, Brian; University of California, San Francisco and Ana Rodriguez, New York University School of Medicine. Screening Center PI: Austin, C.P. Screening Center: NIH Chemical Genomics Center [NCGC]
NIH/3T3 cells and parasites were harvested, washed once and resuspended in DMEM supplemented with 2% FBS and Pen-Strep-Glut. […] Different numbers of NIH/3T3 cells were seeded in 96-well plates. After 3 h, compounds were added at the indicated concentrations and mixed by pipetting. BZN tablets (Rochagan, Roche) dissolved in DMSO and 4uM Amphotericin B solution (Sigma-Aldrich) were used as positive controls. Different numbers of T. cruzi parasites were added in a final volume of 200 ul/well. […] Plates were incubated at 37 degrees C for 4 h and absorbance was read at 590 nm using a Tecan Spectra Mini plate reader. […] The IC50 was determined as the concentration at which the activity (absorbance) was half that in the absence of compound. […]
With `Cc1ccc(OCCn2c(CCNC(=O)C3CCCCC3)nc3ccccc32)cc1`, the Potency was 64 µM (active).

Source of the values: PubChem BioAssay AID504656 (National Center for Advancing Translational Sciences (NCATS), 2011).
